Screening results deposited in PubChem BioAssay by National Center for Advancing Translational Sciences (NCATS).
Shown are actives, neighbours in structure and some others; about 10% of the full set was active somewhere.
NS1 function inh = influenza NS1 inhibition. Potency, µM (doses to about 46.1 µM). actives 0.4% (n = 270,000). AID 2326; note: actives are rising curves; nearly all actives have a fitted effect of over 50% in size
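Compounds were scored for reversing the slow growth caused by influenza A NS1 in S. cerevisiae, measured by optical density at 600 nm. Assay medium contained 2% galactose at pH 6.0; NS1-free yeast of the same strain were the positive control.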
Pf growth 48h = inhibits P. falciparum growth in the first generation, 48 h | P. falciparum luciferase growth in erythrocytes, 48 h | Potency, µM (top dose mostly 28.7 µM), usual class: inhibitors | actives 5.9% (n = 310,000); active = well fitted inhibition curve with a large enough effect; inconclusive = small, poorly fitted or top-dose-only effect, or another doubt; inactive = no such curve, though single readings can be large or run the other way
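Luminescence readout; reporter = integrated firefly luciferase in P. falciparum. RBC culture at 2% hematocrit, 0.1% parasitemia final, 37 C/5% CO2; decreased signal taken as growth inhibition.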
Pf growth 96h = P. falciparum growth inhibition at 96 hour, primary screen for plastid delayed-death inhibitors; P. falciparum luciferase reporter growth, 96 h; Potency, µM (highest dose often 28.7 µM), actives largely listed as inhibitors; actives 6.9% (n = 320,000); AID 504834; active = well fitted inhibition curve with a large enough effect; inconclusive = small, poorly fitted or top-dose-only effect, or another doubt; inactive = no such curve, though single readings can be large or run the other way
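Plates of compound plus infected erythrocytes (2% hematocrit, 0.05% parasitemia final) incubate 96 hours, 37 C, 5% CO2. Detection reagent added; reduced luminescence from the parasites' luciferase reporter flags inhibition.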
SARS PLpro yeast = SARS-CoV PLP inhibition in yeast; AID 485353; actives 0.19% (n = 330,000); S. cerevisiae expressing SARS-CoV PLpro, growth rescue; Potency, µM (top dose mostly 32.9 µM), usual class: activators; note: nearly all actives have a fitted effect of over 55% in size
Numbers stand for hits; n = inactive; u = inconclusive; x = no result shown; [ ] = another dose, or the depositor's remark. Unless noted, calls come from the whole dose curve.

SMILES | NS1 function inh | Pf growth 48h | Pf growth 96h | SARS PLpro yeast
COc1cc(C(=O)N2CCc3ccccc32)c([N+](=O)[O-])cc1OC | n | n | n | n
Cc1cccc(C(=O)NCCc2nnc(SCC(=O)Nc3cccc(C(=O)O)c3)n2C)c1 | n | n | n | n
COc1ccc(CN2C3CCCC2CC(NC(=O)Nc2cccc(C)c2)C3)cc1 (stereo unspecified) | n | 7.38µM | n | n
COc1cc(C#Cc2c(-c3cncn3C)n(C)c3ccc(-c4ccc(OC)c(OC)c4)cc23)cc(OC)c1 | x | 1.3µM | 5.2µM | n
O=[N+]([O-])c1cccc(CSC2=NCCN2S(=O)(=O)c2ccccc2)c1 | n | u | u | n
CCOc1ccc(NC(=O)CCN2CCN(S(=O)(=O)c3cc(Cl)ccc3OC)CC2)cc1 | n | u | 2.6µM | n
Cc1cccc2cc(C(c3nnnn3Cc3ccc4c(c3)OCO4)N3CCCC3)c(=O)[nH]c12 (stereo unspecified) | u | 7.4µM | u | n
O=C(CN1CCN(C(=O)c2ccccc2)CC1)Nc1cccc(S(=O)(=O)N2CCCC2)c1 | x | u | u | n
CN(C)S(=O)(=O)N1CCN(CC(=O)Nc2ccc(Br)cc2)CC1 | n | n | 5.2µM | n
COc1cccc(COc2nc3c(c(=O)n(C)c(=O)n3C)n2C)c1 | n | n | 4.1µM | n
Cc1cccc(NC(=O)CSc2nc(N)c(NC(=O)c3cccs3)c(=O)[nH]2)c1C | n | n | n | n
C=C(C)C(=O)Nc1cccc(C2=NOC3(C2)C[C@H](C(N)=O)N(C(=O)c2ccccc2C(=O)c2ccccc2)C3)c1 (stereo partly specified) | n | u | 13µM | n
CCOC(=O)c1[nH]c2ccccc2c1NC(=O)c1ccc2c(c1)OCO2 | n | x | n | n
O=C(Cn1nnc(-c2ccccc2)n1)N/N=C/c1cc([N+](=O)[O-])ccc1O | n | n | 10.4µM | u
COc1cc(NC(=O)c2ccccc2Cl)c(OC)cc1NC(=O)CN1CCCCC1 | n | n | 1.9µM | n
COc1ccc(NC(=O)C2CC(=O)N(C)C(=Nc3ccc4c(c3)OCO4)S2)cc1 (stereo unspecified) | n | 10µM | u | n
COc1cc(-c2noc(C)c2C(=O)NCCc2c[nH]c3ccccc23)cc(OC)c1OC | n | u | 15µM | n
COc1cc(N)c(Cl)cc1C(=O)N[C@H]1CCN(CCCOc2ccc(F)cc2)C[C@H]1OC | x | 2.6µM | 4.7µM | x
CN(N=O)C(=O)N[C@H]1[C@@H](O)[C@H](O)[C@H](CO)O[C@@H]1O | x | n | n | x
CC(C)CNC(=S)Nc1ccc(Oc2ccccc2)cc1 | n | n | 5.2µM | n
COC(=O)c1ccc(C2NC(=S)N(c3ccccc3)C(C)=C2C(=O)Nc2ccccc2OC)cc1 (stereo unspecified) | n | 13µM | x | n
CNC(=S)/N=C/NOCc1ccc(Cl)cc1Cl | x | u | 14.7µM | n
O=C(Nc1ccccc1)C1CCCCN1S(=O)(=O)c1ccccc1 (stereo unspecified) | x | n | n | n
CCOc1ccccc1C1c2[nH]c3ccccc3c2C[C@H]2C(=O)N(C3CC3)CC(=O)N12 (stereo partly specified) | n | u | 9.3µM | n
Cc1ccc(NC2CCCN(C(=O)c3cnsn3)C2)cc1C (stereo unspecified) | n | n | n | n
SMILES | NS1 function inh | Pf growth 48h | Pf growth 96h | SARS PLpro yeast
Cc1cc(C(=O)Nc2ccncc2)c2ccccc2n1 | n | u | 13µM | n
O=C(NCc1ccco1)c1cnn2c(C(F)(F)F)cc(-c3cccs3)nc12 | n | u | 9.28µM | n
CC(C)CN(C(=O)c1nn(C)c(=O)c2ccccc12)c1nc2ccccc2s1 | n | 10µM | x | n
CCC12CN3CC(CC)(CN(C1)C3c1ccc([N+](=O)[O-])o1)C2=O (stereo unspecified) | n | n | n | n
Cc1noc(C)c1NC(=O)Nc1ccc2c(c1)C(=O)N([C@H](C)CO)C[C@H](C)[C@@H](CN(C)S(=O)(=O)c1cccs1)O2 | x | x | x | n
N#CC1=C(N)OC2=C(C(=O)CC(c3ccco3)C2)C1c1ccc(OCc2c(F)cccc2Cl)cc1 (stereo unspecified) | n | u | n | n
CCN[C@H]1CN(CCCOC)S(=O)(=O)c2sc(S(N)(=O)=O)cc21 | x | n | n | n
COc1ccc(N2CCN(C(=O)COC(=O)CCOc3ccc(C(C)(C)C)cc3)CC2)cc1 | x | n | n | n
Cc1c(N=C2N=C(NC(=O)c3cccs3)c3ccccc32)c(=O)n(-c2ccccc2)n1C | x | n | n | n
Cc1nc([N+](=O)[O-])cn1Cc1cccc([N+](=O)[O-])c1 | n | n | n | n
COc1ccc(NC(=S)N(Cc2ccc(N(C)C)cc2)Cc2ccco2)cc1 | n | n | 0.66µM | n
C=CCOc1c(CNc2ncn[nH]2)cccc1OCC | n | n | 9.3µM | n
CC(C)(C)OC(=O)N1CC=C2C(C#N)=C(N)C(C#N)(C#N)[C@H](c3cccnc3)[C@H]2C1 | n | n | x | n
COCCOc1ccc(C(F)(F)F)cc1NC(=O)COC(=O)c1cc([N+](=O)[O-])ccc1N1CCOCC1 | n | u | 9.3µM | n
NC(=O)c1ccc(NC(=O)COC(=O)CC23CC4CC(CC(Br)(C4)C2)C3)cc1 | x | x | x | n
Cc1cc(C)n2nc(SCc3ccccc3)nc2n1 | n | n | n | n
O=[N+]([O-])c1cccnc1S(=O)(=O)c1ccccc1 | n | u | 10.4µM | n
CCOC(=O)c1ccc(NC(=O)c2nc[nH]c2C(=O)N[C@@H](CC(C)C)C(=O)OCc2ccccc2)cc1 | n | u | n | n
COc1ccc2cc(CN(CCc3ccccc3)Cc3nnnn3CC3CCCO3)c(=O)[nH]c2c1 (stereo unspecified) | n | 9.28µM | n | n
COc1ccc(NC(=O)CN(C)C(=O)C2=NN(c3ccccc3)C(=O)CC2)cc1 | x | u | n | n
COc1ccccc1-n1c(/C=C/c2ccc(O)cc2)nc2ccccc2c1=O | n | 13µM | n | n
Cc1ccccc1NC(=O)CSc1ccc(-c2ccc(-n3cccn3)cc2)nn1 | x | n | n | x
O=C(O)C[C@@H]1C(=O)O[C@@H]2C(COC(=O)c3cc(O)c(O)c(O)c3)O[C@@H](OC(=O)c3cc(O)c(O)c(O)c3)[C@@H](OC(=O)c3cc(O)c(O)c4c3[C@H]1[C@H](O)C(=O)O4)[C@H]2OC(=O)c1cc(O)c(O)c(O)c1 (stereo partly specified) | n | 3.3µM | 2.9µM | 1.4µM
COC(=O)C1(C)NC(=O)c2ccccc2N1 (stereo unspecified) | n | n | 13µM | n
Cc1ccc(N(CC(=O)NCc2ccc3c(c2)OCO3)C(=O)CCC(=O)Nc2ccccn2)cc1 | n | u | n | n
SMILES | NS1 function inh | Pf growth 48h | Pf growth 96h | SARS PLpro yeast
Cc1cc(C(=O)Nc2ccccc2C(=O)O)c(C)o1 | n | n | u | n
COc1ccccc1N1CCN(CC(=O)c2c(C)[nH]c3cc(C)ccc23)CC1 | n | 13µM | n | n
COc1ccc(Cl)cc1S(=O)(=O)N1CCC(C(=O)N2CCOCC2)CC1 | n | n | n | n
O=C(CCCN1C(=O)/C(=C/c2ccccc2)SC1=S)NCCCn1ccnc1 | n | u | 9.28µM | n
O=C(COC(=O)c1n[nH]c2ccccc12)Nc1cccc(S(=O)(=O)N2CCOCC2)c1 | x | u | u | n
CN(CC(=O)Nc1ccc(Cl)c(Cl)c1)CC(=O)Nc1ccc2c(c1)OCO2 | x | n | n | n
